From the supplement of paper PMC6555819

Experiments:
Test in all cases: PBM binding z-score (relative to random genomic background probes); higher = stronger binding; sequences stand for … in GC…GCGATTGACAGCGTAGAATGAAGG
[1] = test system: RARb homodimer (NR concentration 270 nM)
In short: (§1)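 On custom Agilent 4×180K arrays, double-stranded probes with 34-nt variable regions carried direct-repeat seeds, single-nucleotide variants, half-site ablations or random human genomic background. Ligand-free nuclear receptor dimers were applied for 1 h, and binding was read with antibodies against each partner (one per run). Binding z-scores come from regression-normalized fluorescence, with the random background probes as reference.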

[2] = test system: RARg homodimer (NR concentration 270 nM)
In short: as §1

[3] = test system: RXRa DBDmut IVT, anti-RXR (DBD mutation: RXRa K156A/R161A, NR concentration 90 nM)
In short: as §1

[4] = test system: RXRa homodimer (NR concentration 180 nM)
In short: as §1

[5] = test system: THRa:RXRa (NR concentration 90 nM, RXRa partner concentration 90 nM)
In short: as §1

[6] = test system: THRa homodimer (NR concentration 90 nM)
In short: as §1

[7] = test system: VDR:RXRa (NR concentration 270 nM, RXRa partner concentration 90 nM)
In short: as §1

[8] = test system: VDR homodimer (NR concentration 270 nM)
In short: as §1

[9] = test system: RARg:RXRa (NR concentration 270 nM, RXRa partner concentration 90 nM)
In short: as §1

Sequence	PBM binding z-score [1]	PBM binding z-score [2]	PBM binding z-score [3]	PBM binding z-score [4]	PBM binding z-score [5]	PBM binding z-score [6]	PBM binding z-score [7]	PBM binding z-score [8]	PBM binding z-score [9]
TCTAGTTGGTGACGGAGGTCACACACGACGGGTA	3.88	3.21	0.917	4.29	3.41	2.23	3.98	1.83	–
ATCGAACGGTCGACGAGGTGAGTATACACCGTTT	0.461	1.21	-0.546	–	1.26	0.292	–	-0.356	0.635
TTACCGAGGTGAAAGGTCGTTGATGCACGCCTTG	2.67	1.87	0.775	6.76	3.7	0.983	3.72	1.47	–
GCTTACGGGTCAAAAGTTATAGCATGAATAGAAT	2.05	3.15	1.93	4.84	2.08	-0.478	2.93	0.684	–
CCTTACGGGTCAGGGTTATAGCACGGGTGGTACG	2.89	3.8	-0.999	3.87	2.29	0.154	2.26	0.894	–
CCTTCTGGGCCATTCAGAGGTCATTGATCATATG	4.13	3.3	1.38	–	3.31	1.51	–	3.47	4.56
CGAACTAAGTCATTGACAGGACAGTGAATAGTAA	-0.122	0.434	0.322	-0.0903	0.19	-0.56	-0.19	-0.385	–
GCTAGTAGGTCAGTAAAAGGTCACACACCGGTCG	6.06	7.14	0.784	6.4	4.27	1.97	–	2.37	–
TATACAGGGTCAAAGGGCAGAGTACGAATGTCGA	4.22	5.48	3.14	–	3.98	1.48	–	3.82	6.33
GCTGCTAGGTCAACTGAGGGTCAGCTAAAGCTCG	5.18	6.85	1.67	4.59	4.16	1.47	–	1.36	–
AGTCAAAGTTCAGGACGAGGTACCGTAAAGCACG	3.04	4.98	2.91	3.07	2.66	0.724	–	1.78	–
CCTCGGAGGTCAGAAGGTCAGAGCTGTCCGCTTT	5.21	7.12	2.31	6.44	3.41	0.451	–	1.47	–
TAGCCAAGGTCATTCAGGGGCCAGTATAGAAAGC	4.08	6.27	4.05	5.47	4.08	1.75	–	3.99	–
ATCGAAAGGTCGAAGGAGAGTATACCCACCCGAA	1.98	3.81	0.774	3.75	1.76	-0.242	–	0.458	–
TATCCTAGGTCAGATCGGGCCAGTATACGCTATA	2.53	3.86	0.36	2.21	4.25	0.858	–	0.237	–
AGTCAAAGTTGATCTAGGTAACGTAAGATATGCT	-0.057	0.579	-0.227	0.191	1.36	-0.0633	–	-0.278	–

Sequence	PBM binding z-score [1]	PBM binding z-score [2]	PBM binding z-score [3]	PBM binding z-score [4]	PBM binding z-score [5]	PBM binding z-score [6]	PBM binding z-score [7]	PBM binding z-score [8]	PBM binding z-score [9]
CGAACTAAGTCACCAGGACAGTGAAGAGGTTGGA	0.502	0.343	0.000632	0.285	1.27	0.708	–	0.106	–
ATCGAAAGGTCGAAAGTGAGTATACCCACCCGAA	1.74	3.15	1.22	3.52	1.51	-0.286	–	0.782	–
TGGCCTAGGTCATGGGCCAGTATACCACGCGAAC	2.96	5.07	-0.28	3.6	2.83	0.639	–	-0.0403	–
ATCGAATGGTCGAGGTGAGTATAGAGAAAGGGAA	0.319	0.76	-0.577	0.118	0.936	0.55	–	-0.57	–
CCTACTGGGCCAATAAGGTCATTGATGCCGATAA	3.48	2.87	1.09	2.78	4	3.44	–	2.76	–
GCTGCTAGGTCAACTGAAGGTCAGCTAAAGCTCG	5.31	7.38	1.68	4.88	4.03	1.66	–	1	–
CGAACTAGGTCAAAAGACAGTGAAAGGCGACGTA	1.72	3.68	1.21	2.54	1.64	-0.0657	–	-0.0484	–
TCTCGGAGGACACGAAGGTCAGCGCTTTCCAGAG	3.93	4.24	0.82	2.38	3.23	1.21	–	1.46	–
CCTACTGGGCCAAAGGACATTGATTCCAATGCTC	0.475	0.664	-0.27	0.166	-0.11	-0.145	–	-0.13	–
CGTCCAAGGTCATGGGAGGTCAGTGAAGACAGAT	5.85	7.97	3.73	7.56	5.51	3.83	–	4.5	–
CCTAGCAGGCCAGGTTCACTCAAGCATTTCGCTT	0.543	0.106	2.28	0.844	0.5	0.0438	–	3.42	–
CCTACTGGGCCAAAGGCCATTGATTCCAATGCTC	0.736	0.568	-0.726	-0.132	-0.0621	-0.567	–	-0.468	–
CGTCCAAGGTCAAAGGTCACTGAAGAGATGACGG	5.74	8.6	4.13	10.1	4.9	3.25	–	4.21	–
ATCGAAAGGTCGAGGAGGTGAGTATACACCGTTT	2.92	4.23	0.868	4.21	2.85	-0.12	–	0.435	–
CCTCGGAGGACAACCGGAGGTCAGAGCTGCCAGA	3.53	3.47	0.243	1.86	3.14	1.3	–	1.41	–
